# In PubChem BioAssay (Tox21):
# Records with an inconclusive call do not appear. A call without a number means that no potency is given here. Values without a mark were called inactive. Active and inactive are the calls of the source. Calls follow the shape of the full dose curve.
# Experiment: cAMP Responsive Elements (CRE) small molecule agonists, cell-based qHTS assay (AID 1963590)
# Conditions: CRE-bla HEK293T, beta-lactamase FRET ratio, 3 h; series mostly up to 92.4 µM; activation: at the top concentration
# Description: U.S. Tox21 Program National Center for Advancing Translational Sciences [NCATS] Division of Preclinical Innovation [DPI] U.S. Environmental Protection Agency [EPA] National Institutes of Environmental Health Sciences [NIEHS] National Toxicology Program [NTP] U.S. Food and Drug Administration [FDA] Tox21 Assay Overview: CREB (cyclic-AMP Responsive Element Binding Protein) is a cellular transcription factor. It binds to certain DNA sequences called cAMP Responsive Elements (CRE) and regulates the transcription of the genes. […] This cell line can be used to find agonists/antagonists of the cyclic AMP signaling pathway. The activation of the report gene under culture conditions can be detected by fluorescence intensity. This cell line has been used to screen the Tox21 10K compound library to identify agonists that induce oxidative stress.
# Tox21 Assay Protocol Summary: CRE-bla Hek 293T cells were suspended in assay medium (DMEM containing 10% dialyzed FBS, 0.1 mM NEAA, 1 mM sodium pyruvate and 25 mM HEPES) and dispensed at 2,000 cells/5 uL /well into 1536-well black wall/clear bottom plates using a Multidrop Combi (ThermoFisher Scientific, Waltham, MA) dispenser. After the assay plates were incubated at 37 C/5% CO2 for 18 hrs, 23 nL of compounds dissolved in DMSO, positive controls or DMSO only was transferred to the assay plate by a pintool workstation (Kalypsys, San Diego, CA). After the plates were incubated at 37 C/5% CO2 for 3 hrs, 1 uL of LiveBLAzer B/G FRET substrate (Invitrogen, Carlsbad, CA) was added to each well using Bioraptr Flying Reagent Dispenser (FRD, Aurora Discovery, San Diego, CA). The plates were incubated at room temperature for 2 h.
SMILES,activation,Potency
O=C(c1cc(O)c(O)c(O)c1)c1ccc(O)c(O)c1O,-0.116% [at 42.5 µM],–
O=C(Cl)c1c(Cl)c(Cl)c(C(=O)Cl)c(Cl)c1Cl,–,inactive
CC(=O)OCCOC(C)=O,–,inactive
c1ccc2cc3ccccc3cc2c1,–,inactive
CC(COc1ccccc1)N(CCCl)Cc1ccccc1 (stereo not given),–,inactive
CC1(C)O[C@@H]2C[C@H]3[C@@H]4CCC5=CC(=O)C=C[C@]5(C)[C@@]4(F)[C@@H](O)C[C@]3(C)[C@]2(C(=O)CO)O1,–,inactive
CCC(=O)/C=C/C1C(C)=CCCC1(C)C (stereo not given),–,inactive
CCCC(C)=O,–,inactive
C[C@]12C=CC(=O)C=C1CC[C@H]1[C@@H]3C[C@@H](O)[C@](O)(C(=O)CO)[C@@]3(C)C[C@H](O)[C@@]12F,–,inactive
CN(C)C(=O)Nc1ccc(Cl)c(Cl)c1,–,inactive
C#CC1(O)CC[C@H]2[C@@H]3CCC4=CCCC[C@@H]4[C@H]3CC[C@@]21C (stereo not given in full),1.78% [at 42.5 µM],–
COCCc1ccc(OCC(O)CNC(C)C)cc1 (stereo not given),–,inactive
CC(=O)Oc1ccccc1C(=O)O,–,inactive
C[Si](C)(C)N[Si](C)(C)C,–,inactive
C[Si](O[Si](C)(C)C)O[Si](C)(C)C,–,inactive
CC1(C)O[C@@H]2C[C@H]3[C@@H]4C[C@H](F)C5=CC(=O)CC[C@]5(C)[C@H]4[C@@H](O)C[C@]3(C)[C@]2(C(=O)CO)O1,-0.214% [at 42.5 µM],–
Clc1cc(Cl)c(Cl)cc1Cl,–,inactive
O=C(OCc1ccccc1)c1ccccc1,–,inactive
N#Cc1ccccc1,–,inactive
CCOCCO,–,inactive

SMILES,activation,Potency
COc1cc(C=O)ccc1O,–,inactive
Oc1ccc2ccccc2c1N=Nc1ccccc1,-1.11%,–
O=C(O)CCCC[C@@H]1SC[C@@H]2NC(=O)N[C@@H]21,–,inactive
NC(=O)c1cnccn1,–,inactive
CC(C)(Oc1ccc(Cl)cc1)C(=O)O,–,inactive
CC(C)(N)CO,–,inactive
CCCCC(CC)CO (stereo not given),–,inactive
Cc1ccc2ncccc2c1,–,inactive
O=C(O)c1cccc([N+](=O)[O-])c1,–,inactive
c1cc(-c2ccncc2)ccn1,-3.28%,–
CCCCCCCCCCCCCC(=O)O,–,inactive
OC[C@@H](O)[C@H](O)[C@H](O)[C@@H](O)CO,–,inactive
CC1=CC(C)(C)Nc2ccccc21,–,inactive
CCCCCCCCCCCCO,–,inactive
CCc1ccc(O)cc1,–,inactive
Cc1c(N(C)C)c(=O)n(-c2ccccc2)n1C,–,inactive
Cc1ccc(C)c(O)c1C,–,inactive
CCCCNC(=O)NS(=O)(=O)c1ccc(C)cc1,–,inactive
CCc1cc(C(N)=S)ccn1,–,inactive
CCCCC(C=O)CC (stereo not given),–,inactive
